From PubChem BioAssay (NCI)
This is part of a sample that, as a whole, favours compounds with a hit. Of some 83,000 tested, about 20% had one in any assay.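 Cell lines were cultured in 96-well plates, exposed to a single compound concentration, and assessed for percent growth 48 hours later.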 Active and inactive are the calls of the source. How the source made its calls: active means growth percent below 10; inactive means the rest.

How the values were obtained:
Assay in all cases: NCI-60 one-dose screen, 48 h (100 = growth as untreated, 0 = no growth, -100 = all killed)
Conditions in all cases: 10 µM unless noted
SK-MEL-2 melanoma = system: SK-MEL-2 melanoma
EKVX NSCLC = system: EKVX NSCLC
SN12C renal = system: SN12C renal
UO-31 renal = system: UO-31 renal
TK-10 renal = system: TK-10 renal
ACHN renal = system: ACHN renal
CAKI-1 renal = system: CAKI-1 renal
A498 renal = system: A498 renal
CCRF-CEM leukemia = system: CCRF-CEM leukemia
MOLT-4 leukemia = system: MOLT-4 leukemia
RPMI-8226 leukemia = system: RPMI-8226 leukemia
OVCAR-8 ovarian = system: OVCAR-8 ovarian
OVCAR-5 ovarian = system: OVCAR-5 ovarian
OVCAR-4 ovarian = system: OVCAR-4 ovarian
SK-OV-3 ovarian = system: SK-OV-3 ovarian
OVCAR-3 ovarian = system: OVCAR-3 ovarian
HS 578T breast = system: HS 578T breast
NCI/ADR-RES ovarian = system: NCI/ADR-RES ovarian
SR leukemia = system: SR leukemia
IGROV1 ovarian = system: IGROV1 ovarian

Measured: growth

CC1=NC(=S)NC(c2ccccc2)/C1=C1/CC(c2ccccc2O)NN1 (centres undefined)
inactive: SK-MEL-2 melanoma 108% | EKVX NSCLC 95.7% | SN12C renal 97.5% | UO-31 renal 73.1% | TK-10 renal 138% | ACHN renal 101% | CAKI-1 renal 84.8% | A498 renal 93.8% | CCRF-CEM leukemia 99.1% | MOLT-4 leukemia 99.9% | RPMI-8226 leukemia 97.7% | OVCAR-8 ovarian 96.6% | OVCAR-5 ovarian 101% | OVCAR-4 ovarian 101% | SK-OV-3 ovarian 98.2% | OVCAR-3 ovarian 109% | HS 578T breast 108% | NCI/ADR-RES ovarian 104%

NS(=O)(=O)Oc1cccc(-c2nc3sccn3c2-c2ccccc2)c1
inactive: SK-MEL-2 melanoma 55.6% | EKVX NSCLC 66.7% | SN12C renal 53% | UO-31 renal 68.8% | TK-10 renal 87.9% | ACHN renal 75.1% | CAKI-1 renal 45.7% | CCRF-CEM leukemia 40.2% | SR leukemia 19.8% | RPMI-8226 leukemia 44.1% | OVCAR-8 ovarian 66.8% | OVCAR-5 ovarian 95.2% | OVCAR-4 ovarian 74.9% | SK-OV-3 ovarian 76.7% | OVCAR-3 ovarian 39.1% | HS 578T breast 47% | NCI/ADR-RES ovarian 48.1%
active: A498 renal 7.63%

O=C(OCc1ccc2c(Br)cc(Br)c(O)c2n1)N1CCN(C(=O)c2cc3ccccc3[nH]2)CC1
inactive: SK-MEL-2 melanoma 44.8% | EKVX NSCLC 29.9% | SN12C renal 31.3% | UO-31 renal 12.8% | TK-10 renal 47.5% | ACHN renal 14.4% | CAKI-1 renal 23% | A498 renal 20.3% | CCRF-CEM leukemia 21.2% | SR leukemia 31.3% | RPMI-8226 leukemia 34.3% | OVCAR-8 ovarian 25.5% | OVCAR-5 ovarian 54.3% | OVCAR-4 ovarian 26% | SK-OV-3 ovarian 40.1% | IGROV1 ovarian 31.5% | OVCAR-3 ovarian 31.3% | HS 578T breast 48.2%
active: NCI/ADR-RES ovarian 7.07%

CCOC(=O)c1cc(C(=O)c2cc(OC)cc(OC)c2)n2ccccc12
inactive: SK-MEL-2 melanoma 41.7% | EKVX NSCLC 73.7% | SN12C renal 66.9% | UO-31 renal 62% | TK-10 renal 55.9% | ACHN renal 48.6% | CAKI-1 renal 42.2% | A498 renal 28.8% | CCRF-CEM leukemia 34.6% | SR leukemia 16.3% | RPMI-8226 leukemia 27.6% | OVCAR-8 ovarian 42.2% | OVCAR-5 ovarian 95.2% | OVCAR-4 ovarian 72.4% | SK-OV-3 ovarian 35.8% | IGROV1 ovarian 52.7% | HS 578T breast 39.4% | NCI/ADR-RES ovarian 12.4%
active: OVCAR-3 ovarian -5.04%

CN1CCN(Cc2ccc(NC(=O)c3cncc(C#Cc4cnc(N)c5ncccc45)c3)cc2Cl)CC1
inactive: SK-MEL-2 melanoma 56.5% | EKVX NSCLC 106% | SN12C renal 92.5% | UO-31 renal 64.7% | TK-10 renal 104% | ACHN renal 41.8% | CAKI-1 renal 73.5% | A498 renal 104% | RPMI-8226 leukemia 73.1% | OVCAR-8 ovarian 101% | OVCAR-5 ovarian 95.1% | SK-OV-3 ovarian 109% | IGROV1 ovarian 110% | OVCAR-3 ovarian 116% | HS 578T breast 80.1% | NCI/ADR-RES ovarian 74.9%
active: CCRF-CEM leukemia -2.07% | SR leukemia -1.93%

COc1cc2ncnc(Nc3ccc(S(=O)(=O)Nc4cc(C)on4)cc3)c2cc1OCCCN1CCOCC1
inactive: SK-MEL-2 melanoma 101% | EKVX NSCLC 93.4% | SN12C renal 104% | UO-31 renal 88.1% | TK-10 renal 95.3% | ACHN renal 106% | CAKI-1 renal 98% | A498 renal 104% | CCRF-CEM leukemia 104% | SR leukemia 103% | RPMI-8226 leukemia 106% | OVCAR-8 ovarian 98.2% | OVCAR-5 ovarian 106% | OVCAR-4 ovarian 94.8% | SK-OV-3 ovarian 95% | IGROV1 ovarian 108% | OVCAR-3 ovarian 113% | HS 578T breast 103% | NCI/ADR-RES ovarian 106%

CCC(C)C(N)C(=O)NC(CC(C)C)C(=O)N1CCCC1C(=O)NC(Cc1c[nH]c2ccccc12)C(=O)NC(CCCCN)C(=O)NC(Cc1c[nH]c2ccccc12)C(=O)N1CCCC1C(=O)NC(Cc1c[nH]c2ccccc12)C(=O)NC(Cc1c[nH]c2ccccc12)C(=O)N1CCCC1C(=O)NC(Cc1c[nH]c2ccccc12)C(=O)NC(CCCNC(=N)N)C(=O)NC(CCCNC(=N)N)C(N)=O (centres undefined)
active: CCRF-CEM leukemia -58.7%
inactive: SK-MEL-2 melanoma 108% | EKVX NSCLC 104% | SN12C renal 101% | UO-31 renal 68.1% | TK-10 renal 124% | ACHN renal 98% | CAKI-1 renal 90.4% | A498 renal 130% | SR leukemia 10.9% | RPMI-8226 leukemia 75% | OVCAR-8 ovarian 75.5% | OVCAR-5 ovarian 98.8% | OVCAR-4 ovarian 119% | SK-OV-3 ovarian 109% | IGROV1 ovarian 58.4% | OVCAR-3 ovarian 101% | HS 578T breast 105% | NCI/ADR-RES ovarian 92.1%

COc1cccc2cc(N(C)c3nc(C)nc4c3CCC4)ccc12
inactive: SK-MEL-2 melanoma 41% | EKVX NSCLC 56.1% | SN12C renal 17.2% | UO-31 renal 38.7% | TK-10 renal 58% | ACHN renal 27.3% | CAKI-1 renal 18.4% | CCRF-CEM leukemia 15.2% | RPMI-8226 leukemia 29.2% | OVCAR-8 ovarian 10.5% | OVCAR-5 ovarian 52.2% | OVCAR-4 ovarian 47.1% | SK-OV-3 ovarian 19.5% | IGROV1 ovarian 24.2% | HS 578T breast 17.9% | NCI/ADR-RES ovarian 12.6%
active: A498 renal -11.4% | SR leukemia 9.67% | OVCAR-3 ovarian -18.1%

Cc1ccc(C(F)(F)F)cc1N1CCN(C(=O)[C@H]2C[C@H]2c2ccc(C(F)(F)F)nc2)CC1
inactive: SK-MEL-2 melanoma 89.1% | EKVX NSCLC 90.7% | SN12C renal 92.6% | UO-31 renal 69% | TK-10 renal 96.4% | ACHN renal 91.8% | CAKI-1 renal 69.3% | A498 renal 95.3% | CCRF-CEM leukemia 90.2% | SR leukemia 76% | OVCAR-8 ovarian 89.9% | OVCAR-5 ovarian 85.6% | OVCAR-4 ovarian 92% | SK-OV-3 ovarian 84.2% | IGROV1 ovarian 74.7% | OVCAR-3 ovarian 93.4% | HS 578T breast 91.4% | NCI/ADR-RES ovarian 91.6%

C=C(c1ccc(OC)c(/C=C/C(=O)c2cc(OC)c(OC)c(OC)c2)c1)c1cc(OC)c(OC)c(OC)c1
inactive: EKVX NSCLC 15% | TK-10 renal 24.3% | CAKI-1 renal 24.6% | CCRF-CEM leukemia 17.9% | RPMI-8226 leukemia 10.1% | OVCAR-4 ovarian 40% | SK-OV-3 ovarian 38.6% | IGROV1 ovarian 15.2% | HS 578T breast 96.5%
active: SK-MEL-2 melanoma 3.16% | SN12C renal -13.9% | UO-31 renal -85.6% | ACHN renal -79.9% | A498 renal -23.5% | SR leukemia 9.47% | OVCAR-8 ovarian 6.59% | OVCAR-5 ovarian -51.3% | OVCAR-3 ovarian -39.8% | NCI/ADR-RES ovarian -7.33%

Nc1ncc(-c2ccc3ncnc(N4CCc5ccc(Cl)cc54)c3c2)cn1
active: SK-MEL-2 melanoma -53.3% | EKVX NSCLC 2.36% | SN12C renal 7.41% | UO-31 renal -21.7% | TK-10 renal -30.3% | ACHN renal 3.09% | CAKI-1 renal 5.95% | A498 renal -55.2% | CCRF-CEM leukemia 4.45% | MOLT-4 leukemia -39% | RPMI-8226 leukemia -35.6% | OVCAR-8 ovarian 4.28% | OVCAR-5 ovarian 7.02% | OVCAR-4 ovarian 2.15% | SK-OV-3 ovarian -22.2% | IGROV1 ovarian -47.7% | OVCAR-3 ovarian 3.17% | HS 578T breast -24.5% | NCI/ADR-RES ovarian 3.68%

COc1ccc(/C=C2/CCc3cc4ccc(OC)cc4[o+]c32)c(O)c1
inactive: SK-MEL-2 melanoma 85.6% | EKVX NSCLC 75.7% | SN12C renal 13.6% | TK-10 renal 135% | ACHN renal 34.3% | CAKI-1 renal 81% | A498 renal 94.9% | RPMI-8226 leukemia 14.1% | OVCAR-8 ovarian 42.9% | OVCAR-5 ovarian 115% | OVCAR-4 ovarian 75.9% | OVCAR-3 ovarian 49.8% | HS 578T breast 75.3% | NCI/ADR-RES ovarian 53.8%
active: UO-31 renal -28.7% | CCRF-CEM leukemia 9.94% | MOLT-4 leukemia 0.523% | IGROV1 ovarian 9.32%

O=C1c2c(c3c4cc(F)ccc4oc3c3[nH]c4ccccc4c23)C(=O)N1O
active: UO-31 renal 8.37% | ACHN renal 0.963% | A498 renal -6.56% | CCRF-CEM leukemia 5.67% | MOLT-4 leukemia -22.5%
inactive: SK-MEL-2 melanoma 78% | EKVX NSCLC 62.3% | SN12C renal 28.1% | TK-10 renal 102% | CAKI-1 renal 16.9% | RPMI-8226 leukemia 26.2% | OVCAR-8 ovarian 50.8% | OVCAR-5 ovarian 100% | OVCAR-4 ovarian 61.4% | IGROV1 ovarian 25.6% | OVCAR-3 ovarian 25.5% | HS 578T breast 65.2% | NCI/ADR-RES ovarian 45.6%

COc1ccc(C(=O)/C=C/Nc2cc(-c3ccccc3)nn2-c2ccccc2)cc1
inactive: SK-MEL-2 melanoma 101% | EKVX NSCLC 89.4% | SN12C renal 94.5% | UO-31 renal 79.3% | TK-10 renal 84.2% | ACHN renal 99% | CAKI-1 renal 94.3% | A498 renal 78% | CCRF-CEM leukemia 84.2% | SR leukemia 99.3% | RPMI-8226 leukemia 94.9% | OVCAR-8 ovarian 95.9% | OVCAR-5 ovarian 94.2% | OVCAR-4 ovarian 98.7% | SK-OV-3 ovarian 97.6% | IGROV1 ovarian 97.8% | OVCAR-3 ovarian 109% | HS 578T breast 107% | NCI/ADR-RES ovarian 93.2%

COc1cc(C(=O)c2c(-c3ccccc3)oc3ccccc23)cc(OC)c1O
inactive: SK-MEL-2 melanoma 50.9% | EKVX NSCLC 51.3% | SN12C renal 43.9% | UO-31 renal 51.9% | TK-10 renal 78.4% | ACHN renal 41.7% | CAKI-1 renal 32.7% | CCRF-CEM leukemia 13.9% | SR leukemia 13.7% | RPMI-8226 leukemia 24.7% | OVCAR-8 ovarian 34.6% | OVCAR-5 ovarian 99.8% | OVCAR-4 ovarian 56.3% | SK-OV-3 ovarian 51.2% | IGROV1 ovarian 41.1% | NCI/ADR-RES ovarian 21.8%
active: A498 renal 1.19% | OVCAR-3 ovarian 2.25% | HS 578T breast -3.45%
